Our source for the Potency and outcome values is PubChem BioAssay (Tox21).

Inconclusive results are not listed. Active and inactive are the calls of the source. Unless noted, calls come from the whole dose curve; as a rule, active = well fitted curve in the direction sought with a large enough effect in the repeat runs; inconclusive = weak or mixed curves; inactive = no such curve, though single readings can be large; an effect the other way counts as inactive or inconclusive.

A short description of test [1]: qHTS assay to identify small molecule antagonists of the glucocorticoid receptor (GR) signaling pathway - cell viability counter screen (AID 720693; note: nearly all actives have a fitted effect of over 55% in size). (In qHTS, concentration-response curves come from the screen itself.)
Test [2] is described as follows: qHTS assay for identifying genotoxic compounds that show differential cytotoxicity against isogenic chicken DT40 cell lines with known DNA damage response pathways - wild type cell line (AID 743012). Note: nearly all actives have a fitted effect of over 60% in size. Summed up:
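300 wt DT40 cells/well; cpd (DMSO) pintool-transferred after ~0.5 h at 37 C/5% CO2; 40 h incubation; CellTiter-Glo added, 30 min RT; luminescence read.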

Test [3] can be described thus: qHTS assay for identifying genotoxic compounds that show differential cytotoxicity against isogenic chicken DT40 cell lines with known DNA damage response pathways - Rev3 mutant cell line (AID 743014). Note: nearly all actives have a fitted effect of over 55% in size.
A short description of test [4]: qHTS assay for identifying genotoxic compounds that show differential cytotoxicity against isogenic chicken DT40 cell lines with known DNA damage response pathways - Rad54/Ku70 mutant cell line (AID 743015). Note: nearly all actives have a fitted effect of over 60% in size.
A short description of test [5]: qHTS assay to identify small molecule antagonists of the androgen receptor (AR) signaling pathway - cell viability counter screen (AID 743033; note: nearly all actives have a fitted effect of over 45% in size).
Test [6] in a line: qHTS assay to identify small molecule antagonists of the androgen receptor (AR) signaling pathway using the MDA cell line - cell viability counter screen (AID 743041; note: nearly all actives have a fitted effect of over 45% in size; note: potency is the fitted concentration of half-maximal effect). The method in brief: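 qHTS viability read-out; MDA-kb2 AR-luc; R1881-stimulated; 16 h exposure at 37C, 0% CO2; CellTiter-Fluor, 30 min; fluorescence intensity.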
Test [7] is described as follows: qHTS assay to identify small molecule antagonists of the thyroid receptor (TR) signaling pathway - cell viability counter screen (AID 743064). Note: nearly all actives have a fitted effect of over 50% in size. Note: potency is the fitted concentration of half-maximal effect. Summed up:
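Plate GH3.TRE-Luc cells; incubate 4 h at 37 °C; add compound, then T3 to 1 nM final; incubate 23.5 h; add CellTiter-Fluor; incubate 30 min at 37 °C, 5% CO2; read fluorescence.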

Test [8] is described as follows: qHTS assay to identify small molecule antagonists of the thyroid receptor (TR) signaling pathway (AID 743065). Note: nearly all actives have a fitted effect of over 55% in size. Note: potency is the fitted concentration of half-maximal effect. The method in brief:
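GH3.TRE-Luc rat pituitary cells carrying two TR response elements driving luciferase were plated for 4 h, given compound plus 1 nM T3 (final), and incubated 23.5 h at 37 C. ONE-Glo luminescence measured reporter inhibition; CellTiter-Fluor fluorescence tracked cytotoxicity.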

The subject of test [9] is thyroid hormone receptor (rat, GH3 cells). The test can be described thus: qHTS assay to identify small molecule agonists of the thyroid receptor (TR) signaling pathway (AID 743066; calls by dose curve).
In test [10] the target is Estrogen receptor (Homo sapiens) (UniProt P03372). The test can be described thus: qHTS assay to identify small molecule antagonists of the estrogen receptor alpha (ER-alpha) signaling pathway (AID 743069; active = well fitted curve in the direction sought with a large enough effect in the signal ratio in the repeat runs, not every such curve was filed as active; the % refers to the signal ratio). Summed up:
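Screening used a UAS-driven beta-lactamase reporter integrated into HEK293 cells expressing ER-alpha, stimulated with 17beta-estradiol alongside test compounds over 18 hr at 37C; signal came from LiveBLAzer B/G FRET fluorescence.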

The nature of test [11]: qHTS assay to identify small molecule antagonists of the estrogen receptor alpha (ER-alpha) signaling pathway - cell viability counter screen (AID 743074; calls by dose curve; note: nearly all actives have a fitted effect of over 45% in size).
Test [12] deals with Estrogen receptor (Homo sapiens) (UniProt P03372). Put plainly: qHTS assay to identify small molecule agonists of the estrogen receptor alpha (ER-alpha) signaling pathway (AID 743075; calls by dose curve).
Estrogen receptor (Homo sapiens), sequence (P03372 whole entry, looked up): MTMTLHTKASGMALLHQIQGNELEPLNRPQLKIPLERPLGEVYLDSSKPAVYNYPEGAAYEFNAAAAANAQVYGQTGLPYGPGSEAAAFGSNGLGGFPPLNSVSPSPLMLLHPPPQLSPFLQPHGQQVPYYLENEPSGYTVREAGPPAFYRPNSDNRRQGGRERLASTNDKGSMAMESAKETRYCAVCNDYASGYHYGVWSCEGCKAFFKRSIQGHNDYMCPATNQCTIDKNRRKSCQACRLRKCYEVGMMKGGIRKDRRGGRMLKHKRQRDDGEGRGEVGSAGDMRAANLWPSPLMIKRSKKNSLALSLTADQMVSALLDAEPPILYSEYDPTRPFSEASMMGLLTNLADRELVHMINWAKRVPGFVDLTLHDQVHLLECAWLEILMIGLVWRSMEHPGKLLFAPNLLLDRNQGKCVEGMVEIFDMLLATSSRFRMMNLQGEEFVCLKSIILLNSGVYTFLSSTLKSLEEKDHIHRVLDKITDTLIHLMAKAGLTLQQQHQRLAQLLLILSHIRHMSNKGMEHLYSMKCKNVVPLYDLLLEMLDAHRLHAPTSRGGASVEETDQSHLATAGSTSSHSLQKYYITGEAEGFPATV
Test [13] has the same target. The test can be described thus: qHTS assay to identify small molecule agonists of the estrogen receptor alpha (ER-alpha) signaling pathway using the BG1 cell line (AID 743079). Note: nearly all actives have a fitted effect of over 20% in size.
Test [14] in a line: qHTS assay to identify small molecule antagonists of the estrogen receptor alpha (ER-alpha) signaling pathway using the BG1 cell line (AID 743080; calls by dose curve;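 note: BG1 cells stimulated with 17beta-estradiol alongside compound; series mostly up to about 70 µM; nearly all actives have a fitted effect of over 25% in size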). The method in brief: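 Seeding, 24 h rest, compound transfer from DMSO, 17beta-estradiol addition, 21.5 h incubation, CellTiter-Fluor (30 min, 37 C), then ONE-Glo (30 min, room temperature): this sequence was run on BG1-Luc-4E2 reporter cells.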

The nature of test [15]: qHTS assay to identify small molecule antagonists of the estrogen receptor alpha (ER-alpha) signaling pathway using the BG1 cell line - cell viability counter screen (AID 743081).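 Note: compound given together with 17beta-estradiol as the ER stimulus; series mostly up to about 70 µM; nearly all actives have a fitted effect of over 45% in size.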
The target of a further test is Aromatase (Homo sapiens) (UniProt P11511). The test can be described thus: qHTS assay to identify aromatase inhibitors (AID 743083). Note: series mostly up to about 70 µM; nearly all actives have a fitted effect of over 55% in size.
Aromatase (Homo sapiens), sequence (P11511 whole entry, looked up): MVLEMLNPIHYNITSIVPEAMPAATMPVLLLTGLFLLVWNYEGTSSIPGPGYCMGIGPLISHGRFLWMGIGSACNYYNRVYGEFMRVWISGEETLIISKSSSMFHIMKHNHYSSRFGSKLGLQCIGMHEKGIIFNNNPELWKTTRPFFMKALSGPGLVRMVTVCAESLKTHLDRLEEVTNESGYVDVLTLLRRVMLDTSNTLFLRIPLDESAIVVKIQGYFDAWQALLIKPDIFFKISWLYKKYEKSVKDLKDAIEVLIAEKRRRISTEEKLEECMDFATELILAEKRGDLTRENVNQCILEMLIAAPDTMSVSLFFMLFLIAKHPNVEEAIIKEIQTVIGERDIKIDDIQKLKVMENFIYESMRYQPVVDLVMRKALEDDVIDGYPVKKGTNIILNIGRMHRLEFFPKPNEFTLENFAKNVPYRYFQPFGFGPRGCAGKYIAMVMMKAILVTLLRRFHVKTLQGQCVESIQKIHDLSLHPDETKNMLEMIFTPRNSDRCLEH
Test [16] addresses Androgen receptor (Homo sapiens) (UniProt P10275). The test can be described thus: qHTS assay to identify small molecule antagonists of the androgen receptor (AR) signaling pathway (AID 743035; active = well fitted inhibition curve with a large enough effect in the signal ratio in the repeat runs, not every such curve was filed as active; the % refers to the signal ratio). Summed up:
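In this cell-based reporter screen, compounds were tested in concentration series against R1881-activated HEK293 cells expressing beta-lactamase under UAS control; after 16 h at 37C, FRET substrate was added and fluorescence read 2 h later.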

The target is the same in test [17]. The test can be described thus: qHTS assay to identify small molecule agonists of the androgen receptor (AR) signaling pathway (AID 743036; active = well fitted activation curve with a large enough effect in the signal ratio in the repeat runs, with a control signal flat, not every such curve was filed as active; the % refers to the signal ratio). The method in brief:
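Reporter line: GeneBLAzer AR-UAS-bla-GripTite (HEK293). Steps: plate cells, 4 h rest, add compounds, 16 h at 37C, add LiveBLAzer B/G substrate, 2 h at RT, read fluorescence.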

The target is the same in test [18]. The test can be described thus: qHTS assay to identify small molecule agonists of the androgen receptor (AR) signaling pathway using the MDA cell line (AID 743040; note: nearly all actives have a fitted effect of over 20% in size; note: potency is the fitted concentration of half-maximal effect). The method in brief:
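Agonist activity is measured as luciferase luminescence in human MDA-kb2 cells whose MMTV reporter responds to both AR and GR. Compounds in DMSO incubate 16 h at 37C, 0% CO2, and ONE-Glo is read after 30 min.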

The target is the same in test [19]. The test can be described thus: qHTS assay to identify small molecule antagonists of the androgen receptor (AR) signaling pathway using the MDA cell line (AID 743042; note: nearly all actives have a fitted effect of over 55% in size). Summed up:
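MDA-kb2 cells (human breast carcinoma, stably carrying an MMTV-luciferase reporter responsive to AR and GR) were plated at 3,000 cells/well and preincubated 5 hr at 37C, then given compound plus R1881 agonist for 16 h. ONE-Glo luminescence was read.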

Androgen receptor (Homo sapiens), sequence (P10275 whole entry, looked up): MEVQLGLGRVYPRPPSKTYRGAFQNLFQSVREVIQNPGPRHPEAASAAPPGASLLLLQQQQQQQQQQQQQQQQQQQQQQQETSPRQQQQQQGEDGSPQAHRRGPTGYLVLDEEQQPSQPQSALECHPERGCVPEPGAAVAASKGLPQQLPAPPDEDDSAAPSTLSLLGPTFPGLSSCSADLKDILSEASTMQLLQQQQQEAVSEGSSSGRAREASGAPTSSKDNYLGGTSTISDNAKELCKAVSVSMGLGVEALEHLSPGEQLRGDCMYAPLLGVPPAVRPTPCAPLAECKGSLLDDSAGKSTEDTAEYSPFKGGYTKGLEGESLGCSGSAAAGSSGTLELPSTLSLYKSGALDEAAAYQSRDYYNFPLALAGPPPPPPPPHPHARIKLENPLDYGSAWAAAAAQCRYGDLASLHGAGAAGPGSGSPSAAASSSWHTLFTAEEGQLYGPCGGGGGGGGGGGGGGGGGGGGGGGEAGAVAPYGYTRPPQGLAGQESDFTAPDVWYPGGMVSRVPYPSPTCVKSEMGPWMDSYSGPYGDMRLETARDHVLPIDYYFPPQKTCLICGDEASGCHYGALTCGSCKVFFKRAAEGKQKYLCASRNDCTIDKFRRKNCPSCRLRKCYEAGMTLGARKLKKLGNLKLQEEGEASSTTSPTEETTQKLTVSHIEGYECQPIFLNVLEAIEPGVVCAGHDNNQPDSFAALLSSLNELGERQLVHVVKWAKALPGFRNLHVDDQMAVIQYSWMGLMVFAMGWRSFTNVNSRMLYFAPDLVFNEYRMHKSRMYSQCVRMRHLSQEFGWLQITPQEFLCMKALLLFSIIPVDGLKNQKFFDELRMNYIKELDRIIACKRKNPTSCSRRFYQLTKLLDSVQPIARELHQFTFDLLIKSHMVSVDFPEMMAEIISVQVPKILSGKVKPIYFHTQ

As to `CC(Cl)C(C)Cl` (centres undefined), the Potency result in [1], in test [2], in test [3], in [4], in test [5] and in test [6] was “inactive” each time. The Potency result in test [7], in test [8], in [9], in test [10], in test [11] and in test [12] was “inactive” each time. For the same molecule, the Potency result (in test [13]; in test [14]; in test [15]; with Aromatase (Homo sapiens)) was “inactive” throughout.
On to `CCC(Cl)CCl` (centres undefined), for which the Potency entry in test [1], in test [2], in test [3], in [4], in test [5] and in test [6] was “inactive” throughout. In addition, the Potency result in test [7], in test [8], in test [9], in test [10], in test [11] and in test [12] was “inactive” throughout. Also, the Potency entry (in test [13]; in test [14]; in test [15]; in the test with Aromatase (Homo sapiens)) was “inactive” throughout.
On to `C=CC(=O)OC`, for which the Potency entry in test [1], in [2], in [3], in test [4], in test [5] and in test [6] was “inactive” throughout. The Potency entry (in [7]; in test [8]; in [9]; in test [11]; in test [15]; with Aromatase (Homo sapiens)) was “inactive” throughout.
Turning to `ClCC(Br)CBr` (centres undefined), the Potency entry in test [1], in test [2], in [3], in test [4], in [5] and in test [6] was “inactive” each time. The Potency result in [7], in [8], in [9], in [10], in test [11] and in test [12] was “inactive” in each case. Besides, the Potency entry (in test [13]; in test [14]; in test [15]; with Aromatase (Homo sapiens)) was “inactive” each time.
As to `O=[N+]([O-])c1cc(C(F)(F)F)cc([N+](=O)[O-])c1Cl`, the Potency entry in test [1], in [2], in test [3], in test [4], in test [5] and in test [8] was “inactive” throughout. Besides, the Potency entry (in [9]; in test [11]; in test [12]; in test [14]; with Aromatase (Homo sapiens)) was “inactive” throughout. Besides, the Potency in test [6] was 43.5 µM (active); in test [7], 61.4 µM (active).
Regarding `CN(N=O)c1ccc([N+](=O)[O-])cc1`, the Potency entry in test [1], in test [2], in [3], in test [4], in [5] and in [6] was “inactive” each time. For the same molecule, the Potency result in test [7], in test [8], in test [9], in [10], in test [11] and in test [12] was “inactive” in each case. Moreover, the Potency result (in [13]; in test [14]; in test [15]; in the test with Aromatase (Homo sapiens)) was “inactive” throughout.
As to `O=[N+]([O-])c1ccccc1CCl`, the Potency result in test [1], in test [2], in [3], in [4], in test [5] and in [6] was “inactive” throughout. The Potency result in test [7], in test [8], in test [9], in test [10], in [11] and in test [12] was “inactive” throughout. Further, the Potency result (in [13]; in [15]; with Aromatase (Homo sapiens)) was “inactive” each time.
Regarding `C=CCOC(C)=O`, the Potency result in [1], in [2], in test [3], in test [4], in test [5] and in test [16] was “inactive” throughout. Besides, the Potency result in test [18], in test [6], in [19], in test [7], in test [8] and in test [9] was “inactive” throughout. The Potency result in test [10], in test [11], in [12], in [13], in [14] and in test [15] was “inactive” throughout. Moreover, in the test with Aromatase (Homo sapiens), the Potency result is “inactive”. The molecule was classed as inactive in [17].
For the molecule `CN1C(=O)NC(=O)C(C)(C2=CCCCC2)C1=O` (centres undefined), the Potency entry in test [1], in [2], in test [3], in test [4], in test [5] and in test [6] was “inactive” in each case. Further, the Potency result (in [7]; in [8]; in test [9]; in [11]; in test [15]; with Aromatase (Homo sapiens)) was “inactive” throughout.
For `CC(=O)NC1CCSC1=O` (centres undefined), the Potency result in [1], in test [2], in test [3], in [4], in test [5] and in test [16] was “inactive” in each case. Besides, the Potency result in test [18], in test [6], in test [19], in test [7], in test [8] and in [9] was “inactive” each time. The Potency entry in [10], in [11], in test [12], in test [13], in test [14] and in [15] was “inactive” throughout. Also, the Potency result in the test with Aromatase (Homo sapiens) is “inactive”. Also, the call in test [17] was inactive.
In the case of `Brc1ccccc1`, the Potency entry in test [1], in test [2], in test [3], in test [4], in test [5] and in test [16] was “inactive” in each case. Also, the Potency result in test [18], in test [6], in test [19], in [7], in test [8] and in test [9] was “inactive” throughout. The Potency result in test [10], in test [11], in [12], in test [13], in test [14] and in test [15] was “inactive” throughout. Also, in the test with Aromatase (Homo sapiens), the Potency entry is “inactive”. The molecule was called inactive in test [17].
As to `O=NN1CCCCCC1`, the Potency result in test [1], in [2], in test [3], in [4], in test [5] and in test [16] was “inactive” throughout. Besides, the Potency entry in test [18], in test [6], in test [19], in [7], in test [8] and in test [9] was “inactive” throughout. In addition, the Potency result in [10], in test [11], in [12], in test [13], in test [14] and in test [15] was “inactive” each time. The Potency result with Aromatase (Homo sapiens) was “inactive”. Also, in test [17], the result was inactive.
On to `Cn1cc[n+](C)c1` (tested in a mixture with another compound), for which the Potency entry in test [1], in test [2], in [3], in test [4], in test [5] and in test [6] was “inactive” each time. The Potency entry in [7], in test [8], in test [9], in test [10], in test [11] and in test [12] was “inactive” throughout. The Potency entry (in [13]; in test [14]; in [15]; with Aromatase (Homo sapiens)) was “inactive” throughout.
As to `ClC=C(Cl)Cl`, the Potency entry in [1], in test [2], in test [3], in test [4], in [5] and in test [6] was “inactive” each time. Also, the Potency result in test [7], in test [8], in test [9], in test [10], in test [11] and in test [12] was “inactive” in each case. Moreover, the Potency entry (in [13]; in test [14]; in test [15]; with Aromatase (Homo sapiens)) was “inactive” each time.
As to `BrCC(Br)C1CCC(Br)C(Br)C1` (centres undefined), the Potency entry in test [1], in [2], in [3], in test [4], in [5] and in test [16] was “inactive” in each case. Besides, the Potency result (in test [6]; in [19]; in test [9]; in [11]; in test [15]; with Aromatase (Homo sapiens)) was “inactive” in each case. In addition, in [17], the molecule was called inactive. Also, the figures for the Potency in [18], in [7] and in test [8] were 1.36 µM (active), 68.2 µM (active) and 48.3 µM (active), respectively.
